Records with an inconclusive call do not appear. Where a call stands in place of a potency, no number is given. The source made the active and inactive calls. Calls follow the shape of the dose curve; as a rule, active = well fitted cell-killing curve with a large enough effect; inconclusive = small, poorly fitted or top-dose-only effect; inactive = no such curve, though single readings can be large or run the other way.
test: qHTS of pediatric cancer cell lines to identify multiple opportunities for drug repurposing: Confirmatory screen for U-2 OS cells (AID 1347122); conditions: U-2 OS osteosarcoma cell viability; series mostly up to 45.9 µM; also: nearly all actives have a fitted effect of over 65% in size
Text: Drug repurposing or repositioning has been offered as a strategy for drug development in oncology programs. This approach has special potential for childhood cancers and other rare or orphan diseases, where the expected return on new drug development has been a disincentive to pharmaceuticals.
In this project we exploit the poly-pharmacology of drugs to discover new indications via phenotypic screening of a panel of 19 well-characterized cell lines derived from solid tumors seen in children and adolescents. The goal is to identify approved drugs with previously unrecognized anticancer properties that has the potential to reveal new mechanisms and biological processes involved in carcinogenesis or drug resistance. We employed a titration-based paradigm (quantitative high-throughput screening or qHTS), where all compounds were tested at multiple concentrations for their effect on cell viability. Concentration-response curves (CRCs) were derived directly from the primary screen, and both potency and efficacy values were used to identify compounds with robust bioactivity profiles. We screened the NIH Chemical Genomics Center (NCGC) Pharmaceutical Collection (NPC) and Mechanism Interrogation Plate (MIPE) small molecule collections of approved and investigational compounds against these cell lines; and measured metabolically active cells after 48 hours of compound treatment as a proxy for cell viability.
Assay Submitter: Nathalia J. Martinez, National Center for Advancing Translational Sciences, National Institutes of Health, Rockville, MD, USA; email: natalia.martinez@nih.gov
[1] Shen, M et al. Quantitative high-throughput phenotypic screening of pediatric cancer cell lines identifies multiple opportunities for drug repurposing. Oncotarget 2017 Dec 19;9(4):4758-4772. PMID 29435139.
The cells were obtained from University of North Carolina (UNC), Pediatric Preclinical Testing Program (PPT), and Coriell Institute (CI).
qHTS cell viability assay:
Cells were assayed in growth media at a density of 500-1,000 cells/well. Five microliters of cells were dispensed into 1,536-well, white, solid-bottom, TC-treated plates (Greiner Bio One) using a multidrop dispenser and incubated at 37 degrees C, 5% CO2, under a humidified atmosphere for 5 hours. Twenty-three nanoliters of compounds and controls (neutral control DMSO or positive control bortezomib at final concentration of 2.3 µM) were subsequently transferred by Kalypsys pintool. For primary screens, the MIPE collection was tested at 11-point dilutions (final concentrations range from 0.78 nM to 46 µM) and the NPC collection at 8-point dilutions (final concentrations range from 0.59 nM to 46 µM). Compounds tested in follow-up screens were assayed at 11-point dilutions. Cells were incubated for 48 hours, followed by addition of 3 µL of CellTiter-Glo (Promega). After a 15 min incubation at room temperature, samples were analyzed for luminescence intensity using a ViewLux High-throughput CCD imager equipped with clear filters.
Potency is read from the fitted curve at half-maximal effect.

| SMILES | Potency |
| --- | --- |
| N=C(N)c1ccc(OCCCOc2ccc(C(=N)N)cc2)cc1 | 0.465 µM (active) |
| COc1c(C)c2c(c(O)c1C/C=C(\C)CCC(=O)OCCN1CCOCC1)C(=O)OC2 | 0.185 µM (active) |
| CC(C)=CCC/C(C)=C/CC/C(C)=C/C(=O)OCC(=O)[C@@]1(O)CC[C@H]2[C@@H]3CCC4=CC(=O)C=C[C@]4(C)[C@H]3[C@@H](O)C[C@@]21C | 20.8 µM (active) |
| C[C@]12CCC(=O)C=C1CC[C@@H]1[C@@H]2[C@@H](O)C[C@@]2(C)[C@H]1CC[C@]2(O)C(=O)COC(=O)CCC(=O)O | inactive |
| COc1cc(/C=C/C(N)=O)cc(OC)c1OC | inactive |
| CC(C)(C)CC(=O)OCC(=O)[C@@]1(O)CC[C@H]2[C@@H]3CCC4=CC(=O)C=C[C@]4(C)[C@H]3[C@@H](O)C[C@@]21C | inactive |
| CCN(CC)CC(=O)OCC(=O)[C@@]1(O)CC[C@H]2[C@@H]3CCC4=CC(=O)CC[C@]4(C)[C@H]3[C@@H](O)C[C@@]21C | inactive |
| CC(=O)OCC(=O)[C@@]1(O)[C@H](OC(C)=O)C[C@H]2[C@@H]3CCC4=CC(=O)C=C[C@]4(C)[C@@]3(F)[C@@H](O)C[C@@]21C | inactive |
| Nc1ccc2cc3ccc(N)cc3nc2c1 | 9.27 µM (active) |
| Nc1c2ccccc2nc2ccccc12 | 14.7 µM (active) |
| CC(=O)[C@@]1(O)CC[C@H]2[C@@H]3C[C@H](C)C4=CC(=O)CC[C@]4(C)[C@H]3CC[C@@]21C | inactive |
| CCC1=C[C@@H]2CN(C1)Cc1c([nH]c3ccccc13)[C@@](C(=O)OC)(c1cc3c(cc1OC)N(C)[C@H]1[C@@](O)(C(=O)OC)[C@H](OC(C)=O)[C@]4(CC)C=CCN5CC[C@]31[C@@H]54)C2 | 0.185 µM (active) |
| CO[C@@H]1[C@@H](OC)[C@H](C)[C@@](O)(CC(=O)O)O[C@H]1[C@H](C)[C@H]1O[C@@]2(CC[C@@](C)([C@H]3CC[C@@](C)([C@@H]4O[C@@H]([C@H]5O[C@](C)(O)[C@H](C)C[C@@H]5C)C[C@@H]4OC4C[C@H](OC)[C@@H](OC)[C@H](C)O4)O3)O2)C[C@H](O)[C@H]1C (stereo not given in full) | 0.329 µM (active) |
| Cc1cc(OCCOCC[N+](C)(C)Cc2ccccc2)ccc1C(C)(C)CC(C)(C)C | 23.3 µM (active) |
| CCC(=O)O[C@]1(C(=O)COC)[C@@H](C)C[C@H]2[C@@H]3CCC4=CC(=O)C=C[C@]4(C)C3(F)[C@@H](O)C[C@@]21C (stereo not given in full) | inactive |
| O=[N+]([O-])c1ccc(O)c2ncccc12 | inactive |
| CCc1cc2cc(OC)c(OC)cc2c(Cc2ccccc2)n1 | inactive |
| CCCCC(CC)CNC(=O)CC(C)OC(=O)CCC(=O)O (stereo not given) | inactive |
| C[C@H]1C[C@@H]2[C@H]([C@@H](O)C[C@@]3(C)[C@H]2CC[C@]3(O)C(=O)CO)[C@@]2(C)C=CC(=O)C=C12 | inactive |
| CCOC(=O)O[C@]1(C(=O)OCCl)CC[C@H]2[C@@H]3CCC4=CC(=O)C=C[C@]4(C)[C@H]3[C@@H](O)C[C@@]21C | inactive |
